Test systems include T-47D breast; MDA-MB-435 melanoma; SW-620 colon; MCF7 breast; HCT-116 colon; HCC-2998 colon; KM12 colon; BT-549 breast.
Experiment in all cases: NCI-60 one-dose screen, 48 h (100 = growth as untreated, 0 = no growth, -100 = all killed)
Conditions in all cases: 10 µM

The values that follow come from PubChem BioAssay (NCI).

Several values for one entry are separate records, joined by “and”; a condition that tells them apart may be missing. Identical values can stand only once. About 83,000 compounds went through this panel and 20% of them were active in at least one assay; those are over-represented in the sample as a whole.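 Step 1: grow cells in 96-well plates. Step 2: add test compound at a single concentration. Step 3: incubate 48 h. Step 4: record percent growth.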 Activity calls are given as the source filed them. How the source made its calls: active means growth percent below 10; inactive means the rest. Where a SMILES comes first, the peptide text is derived from it. [ ]: non-standard residue; d: D form. ξ: configuration not given here. ξV = CC(C)C(N)C(=O)O

On to `O=C(Nc1ccc(C(=O)O)c(O)c1)c1ccccc1`, for which the growth was 101% (inactive) and 104% (inactive) with T-47D breast; 99% (inactive) and 99.1% (inactive) in the assay on MDA-MB-435 melanoma; 99% (inactive) and 113% (inactive) in the assay on SW-620 colon; 102% (inactive) and 95.6% (inactive) with MCF7 breast; 107% (inactive) and 101% (inactive) in the assay on HCT-116 colon; 102% (inactive) and 106% (inactive) in the assay with HCC-2998 colon. Besides, the growth with KM12 colon is 120% (inactive).

In the case of `COC1OCC(O)C(O)C1O` (configuration not stated), the growth in the assay with T-47D breast is 105% (inactive); with MDA-MB-435 melanoma, 100% (inactive); in the assay on SW-620 colon, 99.3% (inactive); with MCF7 breast, 90.7% (inactive); with HCT-116 colon, 102% (inactive); in the assay on HCC-2998 colon, 107% (inactive). Moreover, the growth in the assay on KM12 colon was 103% (inactive).

For the compound `O=C(/C=C/c1cccnc1)c1ccccc1`, the growth in the assay with T-47D breast was 86.5% (inactive); with BT-549 breast, 103% (inactive); with MDA-MB-435 melanoma, 80.2% (inactive); in the assay with SW-620 colon, 23% (inactive); in the assay on MCF7 breast, 26.1% (inactive); in the assay with HCT-116 colon, 21.1% (inactive). Also, the results for the growth in the assay on HCC-2998 colon and with KM12 colon were 86% (inactive) and 51.4% (inactive), respectively.

For the compound `CC(C)C(NC(=O)CN)C(=O)O` (configuration not stated) (H-Gly-[ξV]-OH), the growth in the assay with T-47D breast is 102% (inactive); in the assay with MDA-MB-435 melanoma, 104% (inactive) and 101% (inactive); in the assay with SW-620 colon it was 117% (inactive) and 101% (inactive); with MCF7 breast, 106% (inactive) and 101% (inactive); in the assay with HCT-116 colon it was 96.9% (inactive) and 107% (inactive); in the assay with HCC-2998 colon, 103% (inactive) and 106% (inactive). Also, the growth in the assay with KM12 colon was 109% (inactive) and 106% (inactive).

In the case of `CCCCCCCCCCSC(=N)N`, the growth with T-47D breast is -5.33% (active); in the assay on MDA-MB-435 melanoma it was 30% (inactive); in the assay on SW-620 colon it was -5.44% (active); in the assay with MCF7 breast it was 8.06% (active); in the assay on HCT-116 colon, 23.4% (inactive); in the assay on HCC-2998 colon, -27.2% (active). In addition, in the assay on KM12 colon, the growth is 23.2% (inactive).

For the compound `C[n+]1c2cc(N)ccc2cc2ccc(N)cc21`, the growth is -14.1% (active) and -9.22% (active) and -15% (active) in the assay with T-47D breast; 2.1% (active) [middle of 4 runs] in the assay with SW-620 colon; -3.9% (active) [middle of 4 runs] in the assay on MCF7 breast.

`CC(C)(C)CC(C)(C)c1ccc(OCCO)cc1`: the growth in the assay on T-47D breast is 105% (inactive); in the assay with MDA-MB-435 melanoma, 115% (inactive); in the assay with SW-620 colon, 109% (inactive); with MCF7 breast it was 137% (inactive); in the assay on HCT-116 colon it was 102% (inactive); in the assay with HCC-2998 colon, 110% (inactive). Also, the growth in the assay on KM12 colon was 99.4% (inactive).

In the case of `CO[C@H](C(=O)[C@@H](O)[C@@H](C)O)[C@@H]1Cc2cc3cc(OC4CC(OC5CC(O)C(O)C(C)O5)C(O)C(C)O4)c(C)c(O)c3c(O)c2C(=O)[C@H]1OC1CC(OC2CC(OC3CC(C)(O)C(O)C(C)O3)C(O)C(C)O2)C(O)C(C)O1` (some centres not stated), the growth was 7.17% (active) in the assay with T-47D breast; -62.9% (active) in the assay on MDA-MB-435 melanoma; -25.1% (active) in the assay on SW-620 colon; -3.56% (active) in the assay on MCF7 breast; 5.29% (active) in the assay on HCT-116 colon; -5.71% (active) in the assay on KM12 colon.

Take `CCCC1CCC(=C2C(=O)CCC2=O)O1` (configuration not stated): the growth was 87.8% (inactive) and 110% (inactive) in the assay on T-47D breast; 94.8% (inactive) and 95.4% (inactive) in the assay on MDA-MB-435 melanoma; 105% (inactive) in the assay on SW-620 colon; 91.9% (inactive) and 118% (inactive) in the assay with MCF7 breast; 91.9% (inactive) and 107% (inactive) with HCT-116 colon; 104% (inactive) and 99.1% (inactive) in the assay on HCC-2998 colon. In addition, the growth in the assay with KM12 colon is 105% (inactive) and 108% (inactive).

As to `Clc1cc(Cl)c(Cl)nn1`, the growth in the assay with T-47D breast was 79.3% (inactive); with MDA-MB-435 melanoma, 105% (inactive); in the assay on SW-620 colon, 107% (inactive); in the assay on MCF7 breast it was 86.3% (inactive); in the assay with HCT-116 colon it was 86.2% (inactive); in the assay with HCC-2998 colon it was 119% (inactive). The growth in the assay on KM12 colon was 105% (inactive).

In the case of `NC(=O)SCC(=O)NNc1ccccc1`, the growth was 73.5% (inactive) in the assay on T-47D breast; 101% (inactive) in the assay on MDA-MB-435 melanoma; 87.5% (inactive) in the assay on SW-620 colon; 94.2% (inactive) in the assay with MCF7 breast; 94.6% (inactive) in the assay on HCT-116 colon; 103% (inactive) in the assay on HCC-2998 colon. Moreover, the growth with KM12 colon is 81.3% (inactive).

With `COc1ccc(CC(=O)c2ccc(O)cc2O)cc1`, the growth in the assay on T-47D breast was 182% (inactive); in the assay on MDA-MB-435 melanoma, 115% (inactive); with SW-620 colon, 111% (inactive); with MCF7 breast, 108% (inactive); in the assay with HCT-116 colon it was 96.6% (inactive); in the assay on HCC-2998 colon it was 107% (inactive). Also, the growth with KM12 colon was 122% (inactive).

With `Nc1ccc2cc3ccc(N)cc3nc2c1`, the growth with T-47D breast is 102% (inactive) and 2.81% (active); in the assay on MDA-MB-435 melanoma it was 103% (inactive) and 23.4% (inactive); with SW-620 colon, 103% (inactive) and 10.5% (inactive); with MCF7 breast, 111% (inactive) and -21.7% (active); in the assay on HCT-116 colon it was 109% (inactive) and 3.02% (active); with HCC-2998 colon, 110% (inactive) and 16.7% (inactive). Also, the growth in the assay with KM12 colon was 121% (inactive) and 9.1% (active).

Consider `O=C(O)COc1ccc(OCC(=O)O)cc1`, for which the growth with T-47D breast is 5.61% (active); in the assay with MDA-MB-435 melanoma, 30.4% (inactive); in the assay with SW-620 colon it was 15.1% (inactive); with MCF7 breast, 6.66% (active); with HCT-116 colon it was 9.02% (active); in the assay with HCC-2998 colon, -34.2% (active). Besides, the growth in the assay on KM12 colon was 8.16% (active).

As to `CN1CCN(CCCN2c3ccccc3Sc3ccc(C(F)(F)F)cc32)CC1`, the growth with MDA-MB-435 melanoma is 27.6% (inactive); in the assay with SW-620 colon it was 34.3% (inactive); in the assay on MCF7 breast it was 13.9% (inactive); in the assay with HCT-116 colon, 36% (inactive); in the assay with HCC-2998 colon, -6.16% (active); with KM12 colon, 40.2% (inactive).

`Clc1ccc(/C=C/c2ccccn2)c(Cl)c1`: the growth in the assay on T-47D breast is 47.5% (inactive); in the assay on MDA-MB-435 melanoma, 104% (inactive); with SW-620 colon, 86% (inactive); in the assay with MCF7 breast, 7.59% (active); with HCT-116 colon it was 77.7% (inactive); in the assay on HCC-2998 colon it was 77.9% (inactive). Moreover, in the assay with KM12 colon, the growth is 71.4% (inactive).
